DAX1 inh-1: DAX1 (NR0B1) inhibitors on StAR promoter, primary screen, cell-based, luminescence, SF-1 (NR5A1), full-length DAX-1; HEK293T StAR-luciferase reporter, SF-1/DAX-1 repression relief; inhibition, % at 6.8 µM; 370,000 tested, 1.1% active;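 active means inhibition above the mean over all tested compounds plus 3 SD, cut at about 3.6% in these data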;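 further: higher inhibition means more luminescence from relief of DAX-1 repression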
hgDAF12 agonist: H. glycines DAF-12 receptor agonists, primary screen, cell-based, luminescence, HEK293, GAL4 fusion, UAS-luciferase | HEK293 GAL4-hgDAF12 UAS-luciferase reporter, agonist luminescence; normalized to butyrate control | 370,000 tested, 1.8% active | Nuclear hormone receptor DAF-12 (Heterodera glycines), GAL4 fusion | AID 687014, 2013 | activation, % at 6.8 µM;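 active means activation above a cutoff set at the mean of all screened compounds plus 3 SD, cut at about 10% in these data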
hcDAF-12 act: H. contortus DAF-12 nuclear receptor activators, primary screen, cell-based, luminescence, HEK293, lit1-tk-luc reporter. HEK293 hcDAF-12 lit1-tk-luc reporter; 0% DMSO, 100% Δ7-dafachronic acid. 370,000 tested, 1.4% active. activation, % at 6.8 µM;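 active means activation above the mean of all tested compounds plus 3 SD, cut at about 5.5% in these data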
ssDAF-12 act: S. stercoralis DAF-12 nuclear receptor activators, primary screen, cell-based, luminescence, HEK293, GRIP1 co-expression, lit1-tk-luc. HEK293 ssDAF-12/GRIP1 lit1-tk-luc reporter; % of 3 µM dafachronic acid response. AID 652126, 2013. activation, % at 6.8 µM. 370,000 tested, 1% active. Nuclear hormone receptor DAF-12 (Strongyloides stercoralis);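 active means activation above the mean over all tested compounds plus 3 SD, cut at about 0.9% in these data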
AHR activator: AHR activators, primary screen, cell-based, luminescence, luciferase reporter, human. AHR-responsive luciferase reporter cells. Aryl hydrocarbon receptor (Homo sapiens), P35869. 320,000 tested, 2.5% active. activation, % at 5 µM; in the data active means activation above about 47%
Target sequence (P35869 whole entry, looked up): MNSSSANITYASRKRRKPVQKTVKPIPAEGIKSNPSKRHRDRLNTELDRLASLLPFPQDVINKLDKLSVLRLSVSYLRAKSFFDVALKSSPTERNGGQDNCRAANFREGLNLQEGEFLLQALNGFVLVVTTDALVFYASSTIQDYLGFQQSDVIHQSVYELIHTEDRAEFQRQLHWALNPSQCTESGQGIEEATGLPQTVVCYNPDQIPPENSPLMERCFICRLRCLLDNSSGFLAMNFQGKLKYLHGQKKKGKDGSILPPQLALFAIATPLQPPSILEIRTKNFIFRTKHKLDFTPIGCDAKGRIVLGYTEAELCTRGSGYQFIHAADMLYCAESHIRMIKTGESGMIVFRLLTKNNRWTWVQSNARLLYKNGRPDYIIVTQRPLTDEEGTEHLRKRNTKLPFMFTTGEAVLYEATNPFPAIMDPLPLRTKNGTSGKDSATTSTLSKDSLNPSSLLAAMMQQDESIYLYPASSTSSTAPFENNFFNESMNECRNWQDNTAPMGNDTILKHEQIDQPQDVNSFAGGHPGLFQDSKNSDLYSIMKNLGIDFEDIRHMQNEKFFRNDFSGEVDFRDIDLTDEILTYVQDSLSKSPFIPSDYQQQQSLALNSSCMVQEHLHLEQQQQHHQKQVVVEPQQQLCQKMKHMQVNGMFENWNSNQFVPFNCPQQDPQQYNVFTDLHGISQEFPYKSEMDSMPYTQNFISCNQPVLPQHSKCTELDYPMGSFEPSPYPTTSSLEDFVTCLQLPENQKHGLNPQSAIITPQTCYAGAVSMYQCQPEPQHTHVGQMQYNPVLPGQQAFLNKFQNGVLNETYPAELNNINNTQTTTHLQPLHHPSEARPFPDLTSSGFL
DAX1 inh-2: DAX1 (NR0B1) inhibitors, primary screen, cell-based, HEK293, Gal4-DAX1, luciferase luminescence; Nuclear receptor subfamily 0 group B member 1 (Homo sapiens), P51843; HEK293 Gal4-DAX1 luciferase reporter; inhibition, % at 6.75 µM; 340,000 tested, 0.99% active;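 active means inhibition above the mean over all tested compounds plus 3 SD, cut at about 4.2% in these data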;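 further: inhibition shows as a rise in luminescence from relieved DAX1 repression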
hgDAF12 conf: H. glycines DAF-12 receptor agonists, confirmation, cell-based, luminescence, HEK293, GAL4-LBD fusion; shares compounds with hgDAF12 agonist; HEK293 GAL4-hgDAF12 luciferase reporter, agonist mode; percent of butyrate response; activation, % at 6.8 µM; 3,300 tested, 80% active; AID 743050, 2013;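 active means mean activation over triplicate wells above the hit cutoff derived from the earlier primary screen, cut at about 11% in these data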
LXRb DAF12 ctr: LXR agonists, Gal4 luciferase reporter, confirmation, counter-screen for hgDAF-12 agonist project, cell-based, luminescence, HEK293, H. glycines campaign; shares compounds with hgDAF12 agonist; 24 h; activation, % at 6.8 µM; 3,300 tested, under 10 active; AID 743051, 2013;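 active means mean activation of the triplicate above a set limit carried over from the primary screen, none filed active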
Hits are given with their value; – = inactive; · = not tested or not shown. Compounds with a hit are over-represented: about 5.7% of the library has one in this group of screens.

SMILES	DAX1 inh-1	hgDAF12 agonist	hcDAF-12 act	ssDAF-12 act	AHR activator	DAX1 inh-2	hgDAF12 conf	LXRb DAF12 ctr
CCn1c(O)c(N=NC(=O)CNc2cccc(C)c2)c2ccccc21	–	–	–	–	–	–	·	·
CN(CCC1CCOCC1)C(=O)C1CCC(=O)N(CCc2cccc(F)c2)C1 (stereo not drawn)	–	–	–	–	–	–	·	·
O=C(c1c[nH]c(C(=O)N2CCN(c3ccccc3F)CC2)c1)c1cccc(Cl)c1Cl	–	–	–	–	·	–	·	·
CCn1c(=O)c2c(nc3n2CCS3)n(C)c1=O	–	–	–	–	–	–	·	·
NS(=O)(=O)c1ccc(C(=O)Nc2ccc(-c3nc4cccnc4s3)cc2)cc1	–	14	–	–	57	–	14	–
CCOc1ncccc1C(=O)OCc1ccc(C(=O)OC)cc1	–	15	–	–	–	–	12	–
CC(=O)c1ccc(NC(=O)c2noc3c2CCCCC3)cc1	3.8	14	–	–	–	–	17	–
C[C@H]1C2CC(OC(=O)Nc3ccc4c(c3)OCO4)C(C2)[C@H]2CCCCN21 (stereo partly drawn)	–	–	–	–	·	·	·	·
COc1cc(NC(C)=O)ccc1NC(=O)c1cc2ccccc2o1	–	–	–	–	–	–	·	·
N#C/C(=C\c1ccc(N2CCOCC2)cc1)c1ccccc1	–	21	6.1	–	–	–	17	–
CC(=O)Nc1ccc(N=Cc2ccc(OCc3ccccc3)cc2)cc1	–	14	–	–	–	–	11	–
COc1ccc(C(=O)O)cc1S(=O)(=O)NCc1ccncc1	–	–	–	–	–	–	·	·
COc1ccc(CCNC(=O)COC(=O)Cc2ccccc2[N+](=O)[O-])cc1	–	–	–	–	–	–	·	·
Cc1cc(-c2nnc(-c3cccc(Cl)c3)o2)no1	–	–	–	–	–	–	·	·
CCCn1c(C)cc(C(=O)COc2ncnc3sccc23)c1C	–	14	–	–	–	–	13	–
O=C(CSc1nccc(=O)[nH]1)c1c[nH]c2ccccc12	–	–	–	–	–	–	·	·
CCn1c(C)nc2cc(C(=O)NNC(=S)Nc3ccc(Cl)cc3)ccc21	–	–	–	–	–	–	·	·
COc1ccccc1C(C(C(=O)c1ccccc1)N1CCOCC1)N1CCOCC1 (stereo not drawn)	–	14	–	–	·	–	–	–
CCCCNc1ncnc2c1cnn2-c1ccc(Cl)cc1	–	16	–	–	–	–	24	–
COc1ccc(N2Cc3ccccc3C2=O)cc1	–	21	–	–	–	–	16	–
CCc1ccc(NC2=NCC(c3ccccc3)S2)cc1 (stereo not drawn)	–	13	–	–	–	–	11	–
COc1ccc(CCNC(=O)c2ccc3nc[nH]c3c2)cc1	–	–	–	–	–	–	·	·
Cc1ccc(C2=Nc3ccc(Br)cc3C(c3ccncc3)=NN2)cc1	–	–	–	–	–	–	·	·
Cn1c(SCc2ccccc2Cl)nc2ccccc21	–	14	–	–	–	–	15	–

Screening results from PubChem BioAssay.
